A selection: hits, their analogues and other compounds. The true share with any hit is near 4.8%.
IL-1B inflam inh = inhibitors of inflammasome signaling (IL-1 beta secretion); activity change, % at 57.5 µM; THP-1 LPS/ATP IL-1B secretion, AlphaLISA, 16 h; hits give low values; hit rate 4.7% among 360,000; in the data active means activity change below about -50%; inconclusive means mostly about -30% to -49%; further: on the % scale 0 is the no-effect control and ±100 the full control effect
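THP-1 cells pretreated 1 hr with compounds (up to 57.5 uM final), then stimulated with LPS (250 ng/mL final) plus ATP (1.25 mM final); secreted IL-1B measured by AlphaLISA after 16 hr, decreased signal indicating inhibition.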
USP1-UAF1 inh = blocks the human USP1/UAF1 deubiquitinase complex. Potency, µM (highest dose often 57.1 µM), inactives show at the top dose activity change, negative = inhibition, usual class: inhibitors. hit rate 0.23% among 390,000. recombinant USP1/UAF1, Ub-Rhodamine cleavage fluorescence. AID 743255; further: potency means the concentration at half of the fitted maximal effect; on the % scale 0 is the no-effect control and ±100 the full control effect; nearly all actives have a fitted effect of over 60% in size
Target sequence (O94782 whole entry, looked up): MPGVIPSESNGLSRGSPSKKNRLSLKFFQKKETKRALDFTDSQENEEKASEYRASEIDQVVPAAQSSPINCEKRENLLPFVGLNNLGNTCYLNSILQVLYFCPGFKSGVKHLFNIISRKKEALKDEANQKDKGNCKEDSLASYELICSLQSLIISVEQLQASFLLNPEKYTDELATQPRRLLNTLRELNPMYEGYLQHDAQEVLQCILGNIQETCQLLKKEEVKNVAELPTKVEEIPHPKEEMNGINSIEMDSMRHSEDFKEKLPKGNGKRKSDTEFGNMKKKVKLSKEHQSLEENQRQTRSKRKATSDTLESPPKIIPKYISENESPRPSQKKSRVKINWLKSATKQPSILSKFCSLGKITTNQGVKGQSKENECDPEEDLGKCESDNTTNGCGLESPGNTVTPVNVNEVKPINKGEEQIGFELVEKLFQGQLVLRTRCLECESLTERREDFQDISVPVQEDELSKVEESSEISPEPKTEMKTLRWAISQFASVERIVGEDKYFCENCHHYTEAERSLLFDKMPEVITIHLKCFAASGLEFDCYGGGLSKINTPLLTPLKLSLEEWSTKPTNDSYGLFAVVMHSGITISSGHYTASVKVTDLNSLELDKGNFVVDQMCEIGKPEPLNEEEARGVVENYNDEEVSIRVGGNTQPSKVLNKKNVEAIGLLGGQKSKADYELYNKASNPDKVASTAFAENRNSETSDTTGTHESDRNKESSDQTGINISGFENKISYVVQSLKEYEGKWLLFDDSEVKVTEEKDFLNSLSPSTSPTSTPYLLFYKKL
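High-throughput fluorogenic screen: 1nM USP1/UAF1 complex, Ub-Rho substrate 150nM final, 50mM HEPES pH 7.8 with 0.5mM EDTA, 0.1 mg/ml BSA, 1mM TCEP and 0.01% Tween-20.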
S2 tox = reduces viability in counter-screen for ATXN expression inhibitors; hit rate 0.49% among 400,000; S2 cells (HEK-293 line with an ATXN2-luciferase reporter) viability, CellTiter-Fluor protease fluorescence, 24 h; Potency, µM (top dose mostly 56.7 µM), hits mostly cytotoxic; further: potency means the concentration at half of the fitted maximal effect; nearly all actives have a fitted effect of over 40% in size
ATXN2 expr inh = ATXN2 expression inhibition; HEK-293 ATXN2-luciferase reporter, luminescence, 24 h; Potency, µM (series often up to 57 µM), for the others: at the top dose activity change, negative = inhibition, actives largely listed as inhibitors; hit rate 0.72% among 360,000; AID 1745845; further: potency means the concentration at half of the fitted maximal effect; on the % scale 0 is the no-effect control and ±100 the full control effect; nearly all actives have a fitted effect of over 55% in size
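qHTS (up to 57 uM final) was run with 24 h compound exposure of reporter cells at 37 °C. Each well was multiplexed: SteadyGlo luminescence measured ATXN2-luciferase expression after a fluorogenic Gly-Phe-AFC viability readout (25 uM final).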
USP2a block = inhibitors of human ubiquitin-specific protease USP2a; USP2 core, Ub-CHOP2 coupled fluorogenic reporter, 485/531; O75604; AID 463254; hit rate 0.01% among 330,000; Potency, µM (doses to about 38.3 µM), without a hit: at the top dose activity change, negative = inhibition, usual class: inhibitors;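 further: potency means the concentration at half of the fitted maximal effect; plate controls were DMSO wells for no effect and full inhibition by NEM control for full effect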
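Deubiquitinase activity read as fluorescence (485/531 nm) after Ub-CHOP2 cleavage activates the enterokinase reporter on its substrate; USP2 core 10nM, Ub-CHOP2 and substrate 25nM each, 30min compound preincubation then 60min RT; data normalized to NEM, curves fitted.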
Starred values were filed as active, the others as inactive; i = inactive; ? = inconclusive; / = no result shown; ! = not confirmed by another sample; [ ] = dose if it differs, or a comment. Unless noted, the call rests on the fitted dose curve; in most records, active means well fitted curve in the direction sought with a large enough effect; inconclusive means small, poorly fitted or top-dose-only effect, or another doubt; inactive means no such curve, though single readings can be large; an effect the other way counts as inactive or inconclusive.

SMILES	IL-1B inflam inh	USP1-UAF1 inh	S2 tox	ATXN2 expr inh	USP2a block
CCn1c(O)c(C2=c3ccccc3=NC2=O)c2cc(Br)ccc21	-64*	-17%	i	0%	1%
CCN(CC(=O)Nc1c(F)cccc1F)C(=O)c1ccc2c(c1)OCCO2	-12	3%	i	3%	-6%
NC1=NC(c2ccc(Br)cc2)n2c(nc3ccccc32)N1 (centres undefined)	-81*!	-15%	?	?	-2%
COc1ccc(S(=O)(=O)Nc2ccc(C)cc2)cc1N(C)S(=O)(=O)c1ccc(Cl)cc1	-60*	-8%	?	?	-4%
Cc1ccc(NC(=O)CSc2nc(NS(=O)(=O)c3ccccc3)cc(=O)[nH]2)cc1	36	-12%	?	2%	0%
COc1ccc(C2NCCc3cc(OC)c(OC)cc32)cc1OC (centres undefined)	-3	-17%	i	-5%	-2%
Cc1cccc(C(=O)NCCC(=O)Nc2ccc(F)c([N+](=O)[O-])c2)c1	-64*	-5%	i	-19%	0%
Cc1cccc2cc(CN(CCN(C)C)C(=S)NCc3ccco3)c(=O)[nH]c12	-13	-19%	i	-5%	3%
O=[N+]([O-])c1ccc(O)c(/C=N/Nc2ccccn2)c1	-101*	0%	i	2.8µM*	0%
O=C1C=C(Nc2cccnc2)c2ccccc2C1=O	-70*	14µM*	/	?	/
C=CCN=C(NC#N)SCC(=O)c1cccc(OC)c1	-57*	4%	i	-15%	-2%
Clc1ccc2nc(N3CCN(c4ccccc4)CC3)sc2c1	8	-21%	?	-1%	-1%
COc1cccc(Cc2n[nH]c(=S)n2Cc2ccco2)c1	26	-7%	i	-22%	0%
CCCCN=C1NN=C(c2ccc3c(c2)OCCO3)CS1	-63*	-22%	i	-35%	0%
Nc1ncccc1OCc1cccc(C(F)(F)F)c1	-51*	5%	i	2%	1%
COc1ccc(-c2csc(Nc3ccc(C)cn3)n2)cc1OC	?	-23%	i	14%	2%
CCc1cc(SC#N)cc(C)c1N	-93*	-24%	i	/	-1%
Cc1noc(C)c1NC(=O)N(C)C[C@H]1Oc2ccc(NS(=O)(=O)c3cccs3)cc2C(=O)N([C@H](C)CO)C[C@@H]1C	-3	-6%	i	9%	3%
CCCCNC(=S)Nc1ccc([N+](=O)[O-])cc1	-74*	-16%	i	-20%	5%
C[C@]12c3[nH]c4ccc(Cl)cc4c3CCN1C(=O)[C@@H](CC(=O)NCCCn1ccnc1)C[C@@H]2C(=O)N1CCCCC1	0	-24%	i	5%	0%
Oc1ccc(Br)cc1/C=N/NC(=S)NCCc1ccccc1	-75*	-20%	i	?	-10%
O=C(NC1CCCCC1)C(c1ccc2ncccc2c1)N(Cc1ccccc1)C(=O)c1cccs1 (centres undefined)	-69*	-14%	?	-15%	-2%
Cc1ccn2c(NC3CCCC3)c(-c3cccs3)nc2c1	-12	?	i	-5%	-1%
Cc1ccc(C(=O)NCCN(C)C)c(C)c1	12	-13%	?	3%	0%
Cc1ccc(NC2=C(N3CCCCC3)C(=O)c3ccccc3C2=O)cc1	-68*	?	?	?	-6%
SMILES	IL-1B inflam inh	USP1-UAF1 inh	S2 tox	ATXN2 expr inh	USP2a block
CC(=O)OC1[C@H](Oc2c(O)c(C)c3c4c2[C@@H](C)CC[C@@H]4[C@@H](C)C[C@@H]3C=C(C)C)OC[C@@H](O)[C@@H]1O (some centres undefined)	-3	?	i	3%	3%
COc1ccc(NC(=O)Nc2nnc(C(C)(C)C)s2)cc1	-26	-10%	i	/	1%
c1ccc(CNc2nc(NCCc3ccncc3)c3sccc3n2)cc1	-98*	/	?	0%	/
NC(=O)C1CCCN(Cc2ccc3c(c2)CN(Cc2ccccc2)CCO3)C1 (centres undefined)	/	/	i	/	/
NS(=O)(=O)c1cccc(NC(=O)c2cc(=O)c3ccccc3o2)c1	-6	-25%	i	0%	5%
Cc1ccc(-c2cc(C(F)F)nc(S(C)(=O)=O)n2)cc1	-102*	-20%	?	?	-1%
Cc1c(C(=O)NCCSc2ccc(Cl)cc2)cccc1[N+](=O)[O-]	-20	-7%	i	-20%	-2%
CCOC(=O)c1c(NC(=O)COC(=O)c2ccccc2NC)sc(C(=O)N(C)C)c1C	-79*	-32%	?	32µM*	0%
CN(CC(O)COc1ccc2ccccc2c1)C1CCCCC1 (centres undefined)	-82*	?	i	-13%	0%
CCN1CCN(S(=O)(=O)c2ccc(Cl)c(C(=O)Nc3ccccc3N3CCCCC3)c2)CC1	-73*	-21%	i	0%	2%
COc1ccc(-c2cc(C(=O)NCc3ccc(F)cc3)no2)cc1	/	?	i	5%	/
CCN(CC(=O)NC1CCS(=O)(=O)C1)Cc1nc2c(Br)cc(Br)cc2c(=O)[nH]1 (centres undefined)	0	-11%	i	-35%	2%
Cc1ccc(Nc2nc(-c3ccc(F)cc3)cs2)nc1	19	-18%	i	/	1%
Oc1ccc(/C=N/Nc2cccc3cccnc23)c(O)c1	-77*	-4%	?	74%	1%
O=C(c1nc(-c2ccc(Cl)cc2)n2c1CCCCC2)N1CCN(c2ccccc2)CC1	/	-19%	i	-4%	/
COc1ccc(Nc2cc(Nc3cc(OC)c(OC)c(OC)c3)ncn2)cc1	-80*	-9%	i	29%	4%
CC(C)(C)Nc1c2ccccc2nc2ccccc12	-92*	-19%	i	-10%	-2%
CCOc1ccc(CCN2C(=O)C(=O)N([C@@H](CC(C)C)CN3CCC[C@H]3CN3C(=O)C(=O)NC[C@@H]3Cc3ccccc3)C[C@@H]2Cc2ccc(O)cc2)cc1	0	/	?	0%	/
O=C(Nc1cc(C(F)(F)F)ccc1-n1cncn1)c1ccc([N+](=O)[O-])o1	-94*	-23%	?	?	5%
COc1cc(SC)ccc1C(=O)Nc1ccc2c(c1)OCO2	-63*	-2%	i	83%[11.3 µM]	1%
O=C(Cn1cnc2ccccc2c1=O)NCCC(=O)Nc1ccc(F)cc1	30	?	i	-4%	-1%
COc1ccc2c(c1)nc(N)n2Cc1ccccc1	-98*	-9%	i	-7%	5%
CC(=O)OCC1OC(n2cc(F)c(=O)[nH]c2=O)C(OC(C)=O)C1OC(C)=O (centres undefined)	93	-17%	i	/	/
CCCN(C(=O)CCl)C1=CCCCC1	-87*	-5%	/	8.4µM*	11%
Cc1cc(=O)c(C(=O)NCCc2ccccn2)c2n1-c1ccccc1SC(c1cccs1)C2 (centres undefined)	/	/	i	/	/
Cc1cc(=O)oc2cc(OCC(=O)OCC(=O)N3CCC(C)CC3)ccc12	-60*	?	i	-19%	1%
CCO[C@H]1OC(C(=O)N2CCCCCCC2)=C[C@@H](C2CCCCC2)[C@@H]1CCCO	-23	-24%	?	-8%	10%
CC(NCCOCCOc1ccccc1)c1ccccc1 (centres undefined)	-8	-8%	i	0%	2%
